For six molecules, residual activity results are on record in ChEMBL document CHEMBL2218924, “A broad activity screen in support of a chemogenomic map for kinase signalling research and drug discovery” (Biochem J, 2013).

Test [1] concerns the target ALK tyrosine kinase receptor (Homo sapiens) (UniProt Q9UM73). The conditions noted are these: at 10 µM.
The target of test [2] is T1, Activin receptor type-1B (Homo sapiens) (UniProt P36896).
T1 sequence (whole entry): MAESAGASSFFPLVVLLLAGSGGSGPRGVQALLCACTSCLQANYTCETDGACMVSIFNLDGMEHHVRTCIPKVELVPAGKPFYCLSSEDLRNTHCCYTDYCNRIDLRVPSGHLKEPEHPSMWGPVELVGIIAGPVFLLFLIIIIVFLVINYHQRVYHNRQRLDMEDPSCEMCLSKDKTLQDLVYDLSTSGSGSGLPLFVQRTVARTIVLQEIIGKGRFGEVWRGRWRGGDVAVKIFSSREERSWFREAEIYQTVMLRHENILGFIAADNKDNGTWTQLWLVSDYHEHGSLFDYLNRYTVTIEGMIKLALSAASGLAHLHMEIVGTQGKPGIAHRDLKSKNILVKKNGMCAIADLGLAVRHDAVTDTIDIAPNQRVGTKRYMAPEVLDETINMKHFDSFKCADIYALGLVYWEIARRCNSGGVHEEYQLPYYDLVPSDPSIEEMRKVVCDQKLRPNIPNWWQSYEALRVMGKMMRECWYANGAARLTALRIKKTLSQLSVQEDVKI
The note with it: at 1 µM.

Test [3] addresses T1, Activin receptor type-1B (Homo sapiens). The conditions noted are these: at 10 µM.
In test [4] the target is T2, AMP-activated protein kinase (AMPK) alpha-1/beta-1/gamma-1 (Homo sapiens) (UniProt P54619+Q9Y478+Q13131). The conditions noted are these: at 1 µM.
Test [5] concerns the target T2, AMP-activated protein kinase (AMPK) alpha-1/beta-1/gamma-1 (Homo sapiens). The conditions noted are these: at 10 µM.
Test [6] addresses T3, AMP-activated protein kinase, AMPK (Homo sapiens) (UniProt P54646+O43741+P54619+Q9UGJ0+Q9Y478+Q13131+Q9UGI9). The conditions noted are these: at 1 µM.
In test [7] the target is T3, AMP-activated protein kinase, AMPK (Homo sapiens). The conditions noted are these: at 10 µM.
In test [8] the target is T4, NUAK family SNF1-like kinase 1 (Homo sapiens) (UniProt O60285).
T4 sequence (whole entry): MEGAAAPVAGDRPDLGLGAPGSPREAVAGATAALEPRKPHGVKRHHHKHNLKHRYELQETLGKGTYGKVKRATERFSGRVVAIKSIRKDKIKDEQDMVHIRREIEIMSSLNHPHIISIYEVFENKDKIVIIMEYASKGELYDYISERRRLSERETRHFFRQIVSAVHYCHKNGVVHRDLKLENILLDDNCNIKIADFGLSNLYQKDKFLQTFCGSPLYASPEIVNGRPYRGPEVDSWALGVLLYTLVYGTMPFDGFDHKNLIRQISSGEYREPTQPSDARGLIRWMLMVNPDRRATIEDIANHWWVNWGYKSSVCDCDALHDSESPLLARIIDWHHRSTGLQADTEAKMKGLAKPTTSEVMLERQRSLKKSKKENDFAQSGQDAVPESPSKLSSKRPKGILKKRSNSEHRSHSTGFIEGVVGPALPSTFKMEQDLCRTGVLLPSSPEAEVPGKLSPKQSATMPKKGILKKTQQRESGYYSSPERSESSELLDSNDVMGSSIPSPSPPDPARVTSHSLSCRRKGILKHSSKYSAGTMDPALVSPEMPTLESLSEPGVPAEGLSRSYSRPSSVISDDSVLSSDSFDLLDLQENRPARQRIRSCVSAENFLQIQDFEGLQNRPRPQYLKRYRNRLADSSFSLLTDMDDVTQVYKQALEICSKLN
The note with it: at 1 µM.

The target of test [9] is T4, NUAK family SNF1-like kinase 1 (Homo sapiens). The note with it: at 10 µM.
Test [10] deals with T5, Mitogen-activated protein kinase kinase kinase 5 (Homo sapiens) (UniProt Q99683).
T5 sequence (whole entry): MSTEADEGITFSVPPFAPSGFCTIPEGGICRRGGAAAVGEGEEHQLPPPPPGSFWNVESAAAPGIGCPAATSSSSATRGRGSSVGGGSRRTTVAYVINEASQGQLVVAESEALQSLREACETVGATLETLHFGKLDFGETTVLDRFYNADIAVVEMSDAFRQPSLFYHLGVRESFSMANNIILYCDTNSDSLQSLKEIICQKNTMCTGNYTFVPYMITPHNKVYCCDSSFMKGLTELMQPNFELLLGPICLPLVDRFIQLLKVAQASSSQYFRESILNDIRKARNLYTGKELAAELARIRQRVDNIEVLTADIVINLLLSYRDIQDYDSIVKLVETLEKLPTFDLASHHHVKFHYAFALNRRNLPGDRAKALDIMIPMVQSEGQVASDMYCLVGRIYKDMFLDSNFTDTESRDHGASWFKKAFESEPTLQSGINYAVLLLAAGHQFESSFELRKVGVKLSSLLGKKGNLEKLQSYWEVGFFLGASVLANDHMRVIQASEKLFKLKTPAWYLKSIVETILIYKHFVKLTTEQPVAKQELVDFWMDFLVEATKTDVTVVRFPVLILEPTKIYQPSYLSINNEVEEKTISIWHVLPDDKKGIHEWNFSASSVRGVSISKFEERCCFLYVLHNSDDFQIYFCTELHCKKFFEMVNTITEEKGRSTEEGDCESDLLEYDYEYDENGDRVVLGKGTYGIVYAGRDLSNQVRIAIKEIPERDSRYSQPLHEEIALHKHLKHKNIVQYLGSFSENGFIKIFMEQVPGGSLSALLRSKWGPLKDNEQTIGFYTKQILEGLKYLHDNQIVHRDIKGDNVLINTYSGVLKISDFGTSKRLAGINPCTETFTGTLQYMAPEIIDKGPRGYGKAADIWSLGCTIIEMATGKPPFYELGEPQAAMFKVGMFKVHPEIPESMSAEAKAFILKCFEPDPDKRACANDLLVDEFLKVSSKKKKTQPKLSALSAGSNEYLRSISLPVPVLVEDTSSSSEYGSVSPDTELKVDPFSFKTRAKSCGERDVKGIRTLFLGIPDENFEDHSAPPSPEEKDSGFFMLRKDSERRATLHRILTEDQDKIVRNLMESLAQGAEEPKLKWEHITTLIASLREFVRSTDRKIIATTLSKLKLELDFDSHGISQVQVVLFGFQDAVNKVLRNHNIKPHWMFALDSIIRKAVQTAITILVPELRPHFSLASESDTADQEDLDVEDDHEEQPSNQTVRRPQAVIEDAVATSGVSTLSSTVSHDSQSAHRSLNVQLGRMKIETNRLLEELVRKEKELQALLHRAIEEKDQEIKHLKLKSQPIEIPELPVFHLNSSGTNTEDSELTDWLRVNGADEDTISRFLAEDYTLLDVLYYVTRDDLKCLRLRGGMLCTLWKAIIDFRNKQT
The conditions noted are these: at 1 µM.

Test [11] concerns the target Platelet-derived growth factor receptor alpha (Homo sapiens) (UniProt P16234). The conditions noted are these: at 1 µM.
Test [12] shares this target. The note with it: at 10 µM.
For test [13], the target named is Platelet-derived growth factor receptor beta (Homo sapiens) (UniProt P09619). The conditions noted are these: at 1 µM.
Test [14] shares this target. The note with it: at 10 µM.
The target in test [15] is T6, 3-phosphoinositide-dependent protein kinase 1 (Homo sapiens) (UniProt O15530).
T6 sequence (whole entry): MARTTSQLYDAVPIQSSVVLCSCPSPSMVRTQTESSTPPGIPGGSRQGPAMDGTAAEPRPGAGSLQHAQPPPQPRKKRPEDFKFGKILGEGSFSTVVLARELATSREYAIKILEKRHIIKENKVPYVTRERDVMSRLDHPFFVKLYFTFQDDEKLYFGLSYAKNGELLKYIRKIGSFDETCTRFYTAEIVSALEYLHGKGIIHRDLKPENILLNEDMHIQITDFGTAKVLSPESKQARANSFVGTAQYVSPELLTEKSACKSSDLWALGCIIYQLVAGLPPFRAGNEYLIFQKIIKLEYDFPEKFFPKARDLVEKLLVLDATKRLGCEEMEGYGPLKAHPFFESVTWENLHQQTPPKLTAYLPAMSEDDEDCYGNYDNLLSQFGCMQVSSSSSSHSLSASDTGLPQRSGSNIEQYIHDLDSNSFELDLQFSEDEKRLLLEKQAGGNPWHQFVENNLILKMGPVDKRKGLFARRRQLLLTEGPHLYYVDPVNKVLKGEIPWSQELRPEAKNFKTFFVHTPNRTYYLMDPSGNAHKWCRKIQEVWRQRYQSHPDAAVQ
The conditions noted are these: at 1 µM.

Test [16] deals with T6, 3-phosphoinositide-dependent protein kinase 1 (Homo sapiens). The note with it: at 10 µM.
Test [17] addresses cAMP-dependent protein kinase catalytic subunit alpha (Homo sapiens) (UniProt P17612). The note with it: at 1 µM.
The target is the same in test [18]. The conditions noted are these: at 10 µM.
Test [19] concerns the target RAC-gamma serine/threonine-protein kinase (Homo sapiens) (UniProt Q9Y243). The conditions noted are these: at 1 µM.
Test [20] shares this target. The conditions noted are these: at 10 µM.

T2 sequence (P54619 whole entry): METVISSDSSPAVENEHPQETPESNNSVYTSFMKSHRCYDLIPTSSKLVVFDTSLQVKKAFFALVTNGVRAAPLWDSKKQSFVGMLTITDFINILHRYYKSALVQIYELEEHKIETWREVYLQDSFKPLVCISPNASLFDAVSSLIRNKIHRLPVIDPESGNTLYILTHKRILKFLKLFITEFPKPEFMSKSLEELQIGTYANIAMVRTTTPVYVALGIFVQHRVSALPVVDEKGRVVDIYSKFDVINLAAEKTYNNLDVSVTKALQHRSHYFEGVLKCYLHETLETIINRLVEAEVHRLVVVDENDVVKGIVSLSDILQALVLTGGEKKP
T2 sequence (Q13131 whole entry partner): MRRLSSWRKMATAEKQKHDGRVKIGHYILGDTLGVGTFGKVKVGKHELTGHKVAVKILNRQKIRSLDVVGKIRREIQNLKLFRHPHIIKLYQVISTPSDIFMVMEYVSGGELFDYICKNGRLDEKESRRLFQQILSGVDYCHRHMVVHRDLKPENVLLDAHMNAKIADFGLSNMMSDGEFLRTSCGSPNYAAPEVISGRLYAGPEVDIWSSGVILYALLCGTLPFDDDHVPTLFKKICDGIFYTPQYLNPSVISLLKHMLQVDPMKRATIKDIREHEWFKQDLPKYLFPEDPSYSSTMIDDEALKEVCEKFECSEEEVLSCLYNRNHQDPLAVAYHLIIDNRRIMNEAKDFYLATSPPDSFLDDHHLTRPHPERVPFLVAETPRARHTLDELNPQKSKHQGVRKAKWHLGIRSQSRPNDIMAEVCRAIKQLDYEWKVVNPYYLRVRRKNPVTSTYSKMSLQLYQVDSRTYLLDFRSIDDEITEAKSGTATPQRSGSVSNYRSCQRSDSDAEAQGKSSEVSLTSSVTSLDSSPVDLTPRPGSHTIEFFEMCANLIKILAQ
T2 sequence (Q9Y478 2-270 partner limits assumed): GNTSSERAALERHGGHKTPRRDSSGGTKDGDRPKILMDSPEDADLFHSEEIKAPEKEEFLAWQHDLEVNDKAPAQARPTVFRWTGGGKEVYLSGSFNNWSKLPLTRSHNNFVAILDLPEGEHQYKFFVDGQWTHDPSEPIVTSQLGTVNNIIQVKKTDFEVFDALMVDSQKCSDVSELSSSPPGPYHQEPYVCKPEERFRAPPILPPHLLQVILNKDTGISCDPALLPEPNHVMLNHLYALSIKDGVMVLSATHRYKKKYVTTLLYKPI
Platelet-derived growth factor receptor beta (Homo sapiens), sequence (P09619 whole entry): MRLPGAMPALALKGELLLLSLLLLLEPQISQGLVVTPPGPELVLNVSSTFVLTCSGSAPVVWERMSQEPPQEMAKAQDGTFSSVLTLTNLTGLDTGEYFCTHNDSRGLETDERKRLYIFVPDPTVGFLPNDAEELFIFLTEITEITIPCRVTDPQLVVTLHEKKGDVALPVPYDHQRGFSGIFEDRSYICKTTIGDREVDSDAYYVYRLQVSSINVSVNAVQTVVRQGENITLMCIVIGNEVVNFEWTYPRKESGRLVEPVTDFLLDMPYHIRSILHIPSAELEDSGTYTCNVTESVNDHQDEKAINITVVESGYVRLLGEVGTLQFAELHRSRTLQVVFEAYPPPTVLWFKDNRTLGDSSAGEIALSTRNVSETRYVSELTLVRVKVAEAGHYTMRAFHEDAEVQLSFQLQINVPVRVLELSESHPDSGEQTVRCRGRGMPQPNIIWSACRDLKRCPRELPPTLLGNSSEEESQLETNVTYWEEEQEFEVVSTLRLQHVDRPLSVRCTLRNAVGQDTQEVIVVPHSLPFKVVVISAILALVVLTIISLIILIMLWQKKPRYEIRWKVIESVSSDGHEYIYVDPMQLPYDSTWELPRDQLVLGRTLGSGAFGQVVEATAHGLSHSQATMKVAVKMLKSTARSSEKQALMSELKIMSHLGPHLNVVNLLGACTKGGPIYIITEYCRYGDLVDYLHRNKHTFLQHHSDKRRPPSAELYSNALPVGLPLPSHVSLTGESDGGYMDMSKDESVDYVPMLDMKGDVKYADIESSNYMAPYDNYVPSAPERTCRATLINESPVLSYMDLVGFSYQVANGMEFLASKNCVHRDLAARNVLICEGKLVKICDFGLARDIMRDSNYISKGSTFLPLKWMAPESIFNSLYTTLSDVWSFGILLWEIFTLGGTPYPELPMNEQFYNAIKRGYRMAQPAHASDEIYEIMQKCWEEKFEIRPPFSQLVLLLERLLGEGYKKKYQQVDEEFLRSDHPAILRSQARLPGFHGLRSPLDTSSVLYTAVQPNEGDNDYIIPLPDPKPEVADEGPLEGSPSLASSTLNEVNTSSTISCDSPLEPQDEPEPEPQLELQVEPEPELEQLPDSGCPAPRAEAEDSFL
RAC-gamma serine/threonine-protein kinase (Homo sapiens), sequence (Q9Y243 whole entry): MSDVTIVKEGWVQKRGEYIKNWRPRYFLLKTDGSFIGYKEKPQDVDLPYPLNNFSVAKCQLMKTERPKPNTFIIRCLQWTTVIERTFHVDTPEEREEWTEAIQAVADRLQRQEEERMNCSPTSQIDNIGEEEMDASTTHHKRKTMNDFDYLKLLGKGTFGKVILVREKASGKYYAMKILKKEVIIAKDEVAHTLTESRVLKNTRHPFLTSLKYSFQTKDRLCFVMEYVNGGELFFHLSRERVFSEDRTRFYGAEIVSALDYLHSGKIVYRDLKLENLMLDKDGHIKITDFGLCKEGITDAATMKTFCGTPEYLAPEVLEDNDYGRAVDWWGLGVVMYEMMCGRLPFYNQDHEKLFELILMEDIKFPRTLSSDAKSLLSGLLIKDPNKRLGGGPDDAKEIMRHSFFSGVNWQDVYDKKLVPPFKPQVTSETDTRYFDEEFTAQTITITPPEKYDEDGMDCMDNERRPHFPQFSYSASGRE
ALK tyrosine kinase receptor (Homo sapiens), sequence (Q9UM73 19-1620 limits assumed): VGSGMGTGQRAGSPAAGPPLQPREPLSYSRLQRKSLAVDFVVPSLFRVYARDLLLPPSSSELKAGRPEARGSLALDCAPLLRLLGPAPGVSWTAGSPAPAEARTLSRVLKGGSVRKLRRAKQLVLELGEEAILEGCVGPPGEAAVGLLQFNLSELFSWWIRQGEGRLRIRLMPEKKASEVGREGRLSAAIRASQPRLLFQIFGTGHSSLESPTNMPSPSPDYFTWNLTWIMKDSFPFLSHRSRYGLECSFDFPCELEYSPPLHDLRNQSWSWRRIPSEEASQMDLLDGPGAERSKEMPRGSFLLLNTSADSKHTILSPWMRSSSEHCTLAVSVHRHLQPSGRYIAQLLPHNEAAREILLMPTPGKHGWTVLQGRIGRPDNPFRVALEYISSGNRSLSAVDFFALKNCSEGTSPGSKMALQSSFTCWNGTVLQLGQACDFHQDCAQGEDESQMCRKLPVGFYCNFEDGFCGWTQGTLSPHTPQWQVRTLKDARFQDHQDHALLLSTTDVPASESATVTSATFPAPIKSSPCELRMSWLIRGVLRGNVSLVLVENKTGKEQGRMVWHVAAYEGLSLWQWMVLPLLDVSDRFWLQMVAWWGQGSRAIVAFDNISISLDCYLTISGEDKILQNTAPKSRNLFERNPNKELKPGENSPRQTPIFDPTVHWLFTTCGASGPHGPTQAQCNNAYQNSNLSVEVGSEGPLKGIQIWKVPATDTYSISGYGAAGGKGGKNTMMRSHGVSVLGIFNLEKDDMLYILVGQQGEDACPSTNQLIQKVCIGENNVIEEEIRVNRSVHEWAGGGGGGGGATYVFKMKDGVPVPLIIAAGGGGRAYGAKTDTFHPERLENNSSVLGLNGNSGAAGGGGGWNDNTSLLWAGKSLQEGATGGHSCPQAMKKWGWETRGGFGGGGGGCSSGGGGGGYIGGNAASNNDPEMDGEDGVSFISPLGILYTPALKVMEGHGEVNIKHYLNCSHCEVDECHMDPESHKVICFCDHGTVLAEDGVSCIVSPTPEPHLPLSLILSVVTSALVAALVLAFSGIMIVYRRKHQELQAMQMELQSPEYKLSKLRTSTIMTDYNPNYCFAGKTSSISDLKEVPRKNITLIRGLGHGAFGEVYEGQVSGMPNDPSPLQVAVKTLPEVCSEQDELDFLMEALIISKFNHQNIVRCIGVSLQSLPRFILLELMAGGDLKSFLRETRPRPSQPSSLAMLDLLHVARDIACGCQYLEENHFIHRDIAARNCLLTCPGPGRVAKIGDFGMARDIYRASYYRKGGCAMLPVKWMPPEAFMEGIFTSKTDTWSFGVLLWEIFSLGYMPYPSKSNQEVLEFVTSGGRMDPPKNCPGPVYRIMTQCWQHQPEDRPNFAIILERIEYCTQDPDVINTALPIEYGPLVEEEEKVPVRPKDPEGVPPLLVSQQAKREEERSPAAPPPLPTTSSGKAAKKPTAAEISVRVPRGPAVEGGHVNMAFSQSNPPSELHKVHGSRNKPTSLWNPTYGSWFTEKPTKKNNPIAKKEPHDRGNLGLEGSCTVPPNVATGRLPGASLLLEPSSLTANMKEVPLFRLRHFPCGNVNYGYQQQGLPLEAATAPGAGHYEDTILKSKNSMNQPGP

On to `O=C1Nc2cc(Br)ccc2/C1=C1/Nc2ccccc2/C1=N\O`, for which the residual activity in [1] was 10%; in test [2], 109%; in test [3], 96%; in test [4], 2%; in [5], 10%; in test [6] it was 1%. In addition, the residual activity in [7] came to 10%; in test [8] it was 11%; in test [9] it was 18%; in [10], 91%; in [11] it was 30%; in test [12], 6%. Moreover, the residual activity in test [13] worked out at 36%; in test [14], 11%; in [15], 42%; in test [16], 37%; in [17], 89%; in test [18], 97%. The residual activity in [19] and in test [20] was 83% each time.

With `NC(=O)c1ccc2[nH]c(-c3ccc(Oc4ccc(Cl)cc4)cc3)nc2c1`, the residual activity in test [1] stood at 87%; in [2] it was 111%; in test [3], 97%; in [4] it was 72%; in [5], 32%; in [6] it was 71%. The residual activity was 40% in test [7]; 98% in test [8]; 85% in test [9]; 80% in [10]; 115% in [11]; 121% in test [12]. For the same molecule, the residual activity was 107% in test [13]; 128% in [14]; 105% in test [15]; 107% in test [16]; 106% in [17]; 129% in test [18]. Besides, the residual activity in test [19] turned out to be 106%; in test [20] it was 103%.

With `Oc1c2ccccc2c2c3c(cccc13)N=N2`, the residual activity is 29% in test [1]; 86% in test [2]; 84% in [3]; 64% in test [4]; 24% in [5]; 69% in [6]. In addition, the residual activity amounted to 28% in test [7]; 28% in test [8]; 17% in test [9]; 36% in test [10]; 108% in test [11]; 86% in [12]. In addition, the residual activity in test [13] worked out at 99%; in [14] it was 96%; in test [15], 72%; in test [16] it was 19%; in test [17], 89%; in test [18] it was 73%. The residual activity worked out at 89% in test [19] and 66% in [20].

For the molecule `Cc1ccc(NC2=CC(=O)c3sc(C)nc3C2=O)cc1`, the residual activity came to 93% in test [1]; 105% in [2]; 113% in test [3]; 88% in [4]; 84% in test [5]; 94% in [6]. The residual activity in [7] turned out to be 107%; in test [8], 108%; in test [9] it was 89%; in [10], 110%; in [11], 104%; in test [12], 112%. The residual activity in test [13] worked out at 93%; in test [14], 92%; in test [15], 99%; in test [16], 102%; in [17] it was 102%; in test [18], 106%. The results for the residual activity in [19] and in test [20] were 91% and 89%, respectively.

For `O=C1NC(=O)c2c1c1c3ccccc3[nH]c1c1[nH]c3cc(Br)ccc3c21`, the residual activity in test [1] turned out to be 69%; in test [2] it was 106%; in [3] it was 99%; in test [4], 84%; in [5], 87%; in test [6], 82%. The residual activity in [7] turned out to be 69%; in test [8] it was 52%; in [9] it was 45%; in test [10], 102%; in test [11], 101%; in [12], 95%. The residual activity worked out at 89% in test [13]; 76% in test [14]; 75% in test [15]; 29% in test [16]; 97% in [17]; 101% in [18]. Further, the residual activity is 75% in test [19] and 77% in test [20].

On to `Cn1cc(/C=C2\C(=O)Nc3ccc(S(N)(=O)=O)cc32)c2ccccc21`, for which the residual activity in test [1] turned out to be 31%; in test [2], 118%; in [3], 104%; in test [4], 9%; in test [5] it was 4%; in [6] it was 9%. Also, the residual activity in [7] amounted to 4%; in [8], 18%; in [9] it was 11%; in test [10] it was 29%; in test [11] it was 77%; in [12], 33%. Also, the residual activity in test [13] is 98%; in test [14], 51%; in [15] it was 76%; in [16], 32%; in test [17], 93%; in [18], 57%. Further, the residual activity came to 88% in test [19] and 81% in [20].
